Test results: PubChem BioAssay (Tox21)
Inconclusive results are not listed. Active and inactive are the calls of the source. Unless noted, calls come from the whole dose curve.

Tests used:
[1] = qHTS assay to identify small molecule antagonists of the vitamin D receptor (VDR) signaling pathway - cell viability counter screen (AID 743225; active = well fitted curve in the direction sought with a large enough effect in the repeat runs; an effect the other way counts as inactive or inconclusive; note: nearly all actives have a fitted effect of over 50% in size)
Outline: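 Parallel cytotoxicity test: VDR-UAS-bla HEK 293T, 3 nM (final) 1-alpha,25-dihydroxyvitamin D3 with test compound, 16 h, 37C. Endpoint is CellTiter-Glo luminescence in the same wells.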

[2] = qHTS assay to identify small molecule agonists of the NFkB signaling pathway (AID 1159509; active = well fitted curve in the direction sought with a large enough effect in the signal ratio in the repeat runs, not every such curve was filed as active; the % refers to the signal ratio; note: series mostly up to about 61 µM)
Outline: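 ME-180 NFkB-bla, 2,000 cells/well, overnight plating; cpd pinned in DMSO, 5 h 37 C; B/G FRET substrate 1.5 h RT; ex 405, em 460/530 nm.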

[3] = qHTS assay to identify small molecule agonists of the NFkB signaling pathway - cell viability counter screen (AID 1159515); note: series mostly up to about 61 µM; nearly all actives have a fitted effect of over 55% in size
Outline: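 Viability in NFkB-bla ME-180 cells was measured by CellTiter-Glo luminescence, 30 min room temperature, in wells already treated 5 hr with compounds and read for reporter FRET.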

[4] = qHTS assay to identify small molecule agonists of the endoplasmic reticulum stress response signaling pathway (AID 1159516; active = well fitted activation curve with a large enough effect in the signal ratio in the repeat runs, not every such curve was filed as active; the % refers to the signal ratio)
Outline: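 ER stress element reporter (bla) in HeLa. 1,500 cells/well, overnight attachment; 5 hr compound; 2 hr RT substrate; dual-emission fluorescence.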

[5] = qHTS assay to identify small molecule agonists of the endoplasmic reticulum stress response signaling pathway - cell viability counter screen (AID 1159517);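 note: HeLa cells carrying an ER stress response element beta-lactamase reporter; series mostly up to about 61 µM; nearly all actives have a fitted effect of over 50% in size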
Outline: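 HeLa cells carrying an ESRE-driven beta-lactamase reporter receive compound for 5 hr at 37 C. Cell viability is then gauged with CellTiter-Glo by luminescence, 30 min at room temperature.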

[6] = qHTS assay to identify small molecule agonists of the AP-1 signaling pathway - cell viability counter screen (AID 1159525); note: nearly all actives have a fitted effect of over 55% in size
Outline: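 Luminescent ATP readout (Cell Titer Glo, 30 min RT), normalised to DMSO and tetra n-octyl ammonium bromide controls. Cells were ME-180 AP-1-bla in 0.5% dialyzed FBS Opti-MEM, with a 5 h, 37 °C compound exposure.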

[7] = qHTS assay to identify small molecule agonists of the AP-1 signaling pathway (AID 1159526)
[8] = target: Retinoic acid receptor RXR-alpha (Homo sapiens) (UniProt P19793); test: qHTS assay to identify small molecule agonists of the RXR signaling pathway (AID 1159527); note: nearly all actives have a fitted effect of over 35% in size
Sequence of Retinoic acid receptor RXR-alpha (Homo sapiens) (P19793 whole entry, looked up): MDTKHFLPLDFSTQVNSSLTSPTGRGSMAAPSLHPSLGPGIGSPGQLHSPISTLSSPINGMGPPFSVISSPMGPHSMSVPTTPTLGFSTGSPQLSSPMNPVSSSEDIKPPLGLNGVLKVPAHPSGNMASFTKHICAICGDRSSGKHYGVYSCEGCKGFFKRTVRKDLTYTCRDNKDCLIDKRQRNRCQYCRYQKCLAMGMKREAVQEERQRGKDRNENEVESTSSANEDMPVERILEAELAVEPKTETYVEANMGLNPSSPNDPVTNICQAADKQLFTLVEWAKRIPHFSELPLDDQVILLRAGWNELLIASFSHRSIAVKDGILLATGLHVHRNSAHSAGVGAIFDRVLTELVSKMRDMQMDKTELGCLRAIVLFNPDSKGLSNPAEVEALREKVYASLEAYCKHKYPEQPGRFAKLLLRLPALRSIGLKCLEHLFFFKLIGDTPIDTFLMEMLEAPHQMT
Outline: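 16 hr incubation of compound-treated RXR-alpha-UAS-bla HEK 293T cells (2% charcoal-stripped FBS, 37 C) preceded a 2 hr room-temperature LiveBLAzer FRET substrate step and blue/green fluorescence measurement.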

[9] = target: Nuclear receptor ROR-gamma (Homo sapiens) (UniProt P51449); test: qHTS assay to identify small molecule antagonists of the retinoid-related orphan receptor gamma (ROR-gamma) signaling pathway (AID 1159521; active = well fitted curve in the direction sought with a large enough effect in the repeat runs; an effect the other way counts as inactive or inconclusive;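 note: CHO cells with doxycycline inducible ROR-gamma driving an RORE luciferase reporter; top concentration of the series differs between compounds; nearly all actives have a fitted effect of over 50% in size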)
Outline: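 Decreased RORE-driven luciferase luminescence indicates antagonism. Tet-on RORγ CHO cells received compound, then 1 uM final doxycycline 2 h later; signal read after 16 h incubation.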

[10] = qHTS assay to identify small molecule antagonists of the retinoid-related orphan receptor gamma (ROR-gamma) signaling pathway - cell viability counter screen (AID 1159520; active = well fitted curve in the direction sought with a large enough effect in the repeat runs; an effect the other way counts as inactive or inconclusive; note: nearly all actives have a fitted effect of over 50% in size)
Outline: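 Cytotoxicity was read from cellular ATP (CellTiter-Glo luminescence) after 16 hr at 37 C with 1 uM doxycycline induction. The inducer was added 2 hr after compound transfer to Tet-on ROR gamma CHO cells.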

Measured: Potency

CCCOCCOCCOCCO
not listed: [9] | [10]
inactive: all other assays above

Nc1cc(C(=O)O)ccc1Cl
not listed: [10]
inactive: all other assays above

O=C(/C=C/c1ccccc1)NCCO
not listed: [10]
inactive: all other assays above

CC(C)CCO
not listed: [10]
inactive: all other assays above

CCCCCCCCCCCCCCCC(=O)NCCO
not listed: [4]
inactive: all other assays above

NS(=O)(=O)c1cc2c(cc1Cl)NC(C(Cl)Cl)NS2(=O)=O (stereo not drawn)
not listed: [4] | [9] | [10]
inactive: all other assays above

CCCCCCCCOC(C)=O
not listed: [4]
inactive: all other assays above

FC(F)(F)c1ccc(Cl)cc1Cl
not listed: [4]
inactive: all other assays above

OC[C@@H](O)[C@H](O)[C@@H](O)[C@@H](O)CO
not listed: [4] | [10]
inactive: all other assays above

COCCOCCOCCOC
not listed: [4]
inactive: all other assays above

NS(=O)(=O)c1ccccc1OC(F)(F)F
not listed: [1] | [4] | [10]
inactive: all other assays above

COc1cc([N+](=O)[O-])ccc1N
not listed: [1] | [2]
inactive: all other assays above

CCOc1ccc(NC(=O)OC(C)C)cc1OCC
not listed: [4] | [6]
inactive: all other assays above

O=P(O)(O)OCC(O)CO (stereo not drawn)
not listed: [4] | [6]
inactive: all other assays above

C=C(C)C(=O)OCCCCCCOC(=O)C(=C)C
not listed: [1] | [2]
inactive: all other assays above

C/C=C(\C)C(=O)OCC/C=C\CC
not listed: [4]
inactive: all other assays above

C=CCOc1c(Br)cc(C(C)(C)c2cc(Br)c(OCC=C)c(Br)c2)cc1Br
not listed: [4]
inactive: all other assays above

COc1cc(C=O)ccc1OC(=O)C(C)C
not listed: [4]
inactive: all other assays above

CO[Si](CCCCl)(OC)OC
not listed: [4] | [9]
inactive: all other assays above

C[C@H]1O[C@H](O[C@H]2[C@H](O)[C@@H](O)[C@@H](O[C@H]3[C@H](O)[C@@H](O)[C@H](O)O[C@@H]3CO)O[C@@H]2CO)[C@H](O)[C@@H](O)[C@@H]1N[C@H]1C=C(CO)[C@@H](O)[C@H](O)[C@H]1O
not listed: [4] | [6]
inactive: all other assays above

CCCCCCCC[Si](OCC)(OCC)OCC
not listed: [4]
inactive: all other assays above

CCC(=O)OCCC(C)CCC=C(C)C (stereo not drawn)
not listed: [1] | [2]
inactive: all other assays above

C[C@H](CCC(=O)NCC(=O)O)[C@H]1CC[C@H]2[C@@H]3[C@H](O)C[C@@H]4C[C@H](O)CC[C@]4(C)[C@H]3C[C@H](O)[C@]12C
inactive: [2] | [3] | [5] | [10] | [7] | [8]

CCOC(=O)CC#N
not listed: [4]
inactive: all other assays above

COC(=O)CCC(=O)O
not listed: [4]
inactive: all other assays above

CC(C)SCc1ccco1
not listed: [4]
inactive: all other assays above
